The values that follow come from PubChem BioAssay (Tox21).

Molecules are shown by their SMILES. Records with an inconclusive call do not appear. Unmarked numbers belong to inactive results. Active and inactive are the calls of the source. Calls follow the shape of the dose curve; as a rule, active = well fitted cell-killing curve with a large enough effect in the repeat runs; inconclusive = weak or mixed curves, or effect the other way; inactive = flat fitted curve, though single readings scatter.
% is scaled to controls: 0 for no effect and ±100 for the full control effect; potency is read from the fitted curve at half-maximal effect.

This test in a line: qHTS RealTime-Glo MT Cell Viability Assay in HEK293 cells - 40 hour (AID 1224874). Also: nearly all actives have a fitted effect of over 50% in size. The settings on record: RealTime-Glo luminescence; max response: active compounds read low. The source says:
U.S. Tox21 Program National Center for Advancing Translational Sciences [NCATS] NIH Chemical Genomics Center [NCGC] U.S. Environmental Protection Agency [EPA] National Institutes of Environmental Health Sciences [NIEHS] National Toxicology Program [NTP] U.S. Food and Drug Administration [FDA] Tox21 Assay Overview: Measure of cell viability is critical in the cell-base assay. Analysis of cell viability is necessary for the characterization of cell responses to cytotoxic drugs and environmental stress. A RealTime-Glo MT Cell Viability Assay to monitor cell viability in real time of continues cell culture during 40 hours of compound treatment was used to screen Tox21 10K library compounds in Hek293 cells. The RealTime-Glo MT Cell Viability Assay is a nonlytic, homogeneous, bioluminescent method to measure cell viability in real time using a simple, plate-based method. The assay involves adding NanoLuc luciferase and a cell-permeant prosubstrate to cells in culture. Viable cells reduce the proprietary prosubstrate to generate a substrate for NanoLuc luciferase. This substrate diffuses from cells into the surrounding culture medium, where it is rapidly used by the NanoLuc Enzyme to produce a luminescent signal. The signal correlates with the number of viable cells, making the assay well suited for cytotoxicity studies.
Tox21 Assay Protocol Summary: The mixture of Hek293 cell suspension and reagents were dispensed at 600cells/6 ul/well in 1536-well tissue culture treated black solid bottom plates using a Multidrop dispenser. After the assay plates were incubated at a 37 C/5% CO2 incubator for 5 hours, 23 nL of compounds dissolved in DMSO, positive and negative controls was transferred to the assay plate by a pintool work station. The plates were incubated at 37 C for 40 hours. The luminescence intensity were measured at 0h, 8h, 16h, 24h, 32h and 40h time points using ViewLux plate reader during compound treatment.
(In general: In qHTS, concentration-response curves come from the screen itself.)
For `Nc1ccc2cc(S(=O)(=O)O)cc(O)c2c1`, the max response is 0.478%.

`OCCCCC(O)CO` (stereo not given): the max response was 5.78%. For the compound `CC(C)C(=O)OCCc1ccccc1`, the max response is -2.86%.

Consider `COC(=O)C1CC(=O)C(C(=O)OC)CC1=O` (stereo not given), for which the max response was -0.164%. On the same count and under the same terms, the same measure for `O=C(OCc1ccccc1)C(=O)OCc1ccccc1`: 1.62%. Turning to `CC(C)(C)c1n[nH]c(=S)n(N)c1=O`, the max response is 2.54%.

For the compound `CCCCCCN`, the max response was 9.84%. On to `O=C1c2ccccc2C(=O)C1c1ccccc1`, for which the max response is 3.3%. On the same count and under the same terms, in the case of `C[Si](C)=O` it was 0.522%. For `O=C(O)Cc1cn(-c2ccccc2)nc1-c1ccc(Cl)cc1`, the max response is -3.35%. In the case of `CC(=C(CCOC(=O)C(C)C)SSC(CCOC(=O)C(C)C)=C(C)N(C=O)Cc1cnc(C)nc1N)N(C=O)Cc1cnc(C)nc1N`, the max response is 3.74%.

Turning to `O=C1CC(c2ccc(Cl)cc2)CC(=O)N1`, the max response is -1.95%. Consider `CC(=O)OC(C)OC(=O)C(C)c1ccc(-c2ccccc2)c(F)c1` (stereo not given), for which the max response was 3.38%. On to `O=C1CCCC(=O)O1`, for which the max response was 15.9%.

As for `O=S(=O)(O)c1cc(O)c2ccc(Nc3ccccc3)cc2c1`, the max response is 11.9%. On to `Cc1[nH]cnc1-c1ccc(Cl)cc1`, for which the max response was -3.17%. On to `CCCC/C=C/C=C\C=O`, for which the max response was 0.84%. As for `COCCc1ccc(OCC2CO2)cc1` (stereo not given), the max response was 13.1%. `Cc1ccccc1N=O`: the max response is 9.08%. In the case of `Oc1cn2c(n1)Nc1ccc(Cl)c(Cl)c1C2`, the max response was 10.9%.

Turning to `COP(=O)(OC)OC(c1ccc(Cl)cc1)P(=O)(OC)OC` (stereo not given), the max response was 4.98%. With `CCCCNC1CC(C)(C)NC(C)(C)C1`, the max response was 10.4%.

Consider `NCCS`, for which the max response is 7.37%. Turning to `COc1nccnc1NS(=O)(=O)c1ccc(N)cc1`, the max response was 2.98%. As to `CN1CCN(CC(=O)N2c3ccccc3C(=O)Nc3cccnc32)CC1`, the max response was 6.66%.

As to `Cc1cc(Cl)c(C)cc1Cl`, the max response is 6.26%. Regarding `c1ccc2nccnc2c1`, the max response is 5.36%. For the compound `Cc1ccccc1OCC(O)CO` (stereo not given), the max response was 1.4%. Same read-out and setting: in the case of `Cc1cccc(OCC(O)CNC(C)(C)C)c1C` (stereo not given) it was 0.394%; in that of `CC1=C(C(=O)O)N2C(=O)[C@@H](NC(=O)[C@H](N)c3ccc(O)cc3)[C@H]2SC1`, 13.3%; in that of `CCOCCOCCOCC`, 4.8%. For the compound `CC(=O)NCCCCCC(=O)O`, the max response was 5.61%. As to `CCOC(=O)c1ncn2c1CN(C)C(=O)c1cc(F)ccc1-2`, the max response is -10.6%. As to `O=C(Nc1ccc(Cl)c(Cl)c1)C1CC1`, the Potency is 8.49 µM (active).

`C=CC(OCC)OCC`: the max response was 8.05%. As to `c1ccc2c(c1)ccc1c3ccccc3ccc21`, the max response is 6.22%. With `CC(C)NCC(O)COc1ccc(COCCOC(C)C)cc1` (stereo not given), the max response is 3.86%. Regarding `NNc1nnc(NN)c2ccccc12`, the max response was 0.221%. Take `CCCOC(=O)C(C)O` (stereo not given): the max response was -7.32%. In the case of `C[Si](C)(C)C`, the max response is 7.29%.
